hgDAF-12 ag = H. glycines DAF-12 receptor agonists, primary screen, cell-based, luminescence, HEK293, GAL4 fusion, UAS-luciferase; 370,000 compounds, 1.8% hits; HEK293 GAL4-hgDAF12 UAS-luciferase reporter, agonist luminescence; normalized to butyrate control; Nuclear hormone receptor DAF-12 (Heterodera glycines), GAL4 fusion; AID 687014, 2013; activation, % at 6.8 µM;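 active means activation above a cutoff set at the mean of all screened compounds plus 3 SD, cut at about 10% in these data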
hcDAF12 agonist = H. contortus DAF-12 nuclear receptor activators, primary screen, cell-based, luminescence, HEK293, lit1-tk-luc reporter | activation, % at 6.8 µM | 370,000 compounds, 1.4% hits | HEK293 hcDAF-12 lit1-tk-luc reporter; 0% DMSO, 100% Δ7-dafachronic acid;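 active means activation above the mean of all tested compounds plus 3 SD, cut at about 5.5% in these data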
DAX1 inh-1 = DAX1 (NR0B1) inhibitors on StAR promoter, primary screen, cell-based, luminescence, SF-1 (NR5A1), full-length DAX-1; HEK293T StAR-luciferase reporter, SF-1/DAX-1 repression relief; inhibition, % at 6.8 µM; 370,000 compounds, 1.1% hits; AID 652010, 2013;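 active means inhibition above the mean over all tested compounds plus 3 SD, cut at about 3.6% in these data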;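 further: higher inhibition means more luminescence from relief of DAX-1 repression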
DAX1 inh-2 = DAX1 (NR0B1) inhibitors, primary screen, cell-based, HEK293, Gal4-DAX1, luciferase luminescence | HEK293 Gal4-DAX1 luciferase reporter | inhibition, % at 6.75 µM | 340,000 compounds, 0.99% hits | AID 504766, 2011;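 active means inhibition above the mean over all tested compounds plus 3 SD, cut at about 4.2% in these data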;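 further: inhibition shows as a rise in luminescence from relieved DAX1 repression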
ssDAF-12 act = S. stercoralis DAF-12 nuclear receptor activators, primary screen, cell-based, luminescence, HEK293, GRIP1 co-expression, lit1-tk-luc. HEK293 ssDAF-12/GRIP1 lit1-tk-luc reporter; % of 3 µM dafachronic acid response. Nuclear hormone receptor DAF-12 (Strongyloides stercoralis). activation, % at 6.8 µM. 370,000 compounds, 1% hits;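 active means activation above the mean over all tested compounds plus 3 SD, cut at about 0.9% in these data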
LXRb hcDAF ctr = LXR agonists, Gal4 luciferase reporter, confirmation, counter-screen for hcDAF-12 agonist project, cell-based, luminescence, HEK293, H. contortus campaign. activation, % at 6.8 µM. HEK293 Gal4-LXR tk-luc reporter, 24 h; normalized: DMSO 0%, positive control 100%. 3,400 tested, under 10 active. shares compounds with hcDAF12 agonist. AID 743027, 2013;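 active means mean percent activation of the reporter above a cutoff set as the average over tested compounds plus their standard deviation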
Target sequence (P55055 whole entry, looked up, the tested form may be a part): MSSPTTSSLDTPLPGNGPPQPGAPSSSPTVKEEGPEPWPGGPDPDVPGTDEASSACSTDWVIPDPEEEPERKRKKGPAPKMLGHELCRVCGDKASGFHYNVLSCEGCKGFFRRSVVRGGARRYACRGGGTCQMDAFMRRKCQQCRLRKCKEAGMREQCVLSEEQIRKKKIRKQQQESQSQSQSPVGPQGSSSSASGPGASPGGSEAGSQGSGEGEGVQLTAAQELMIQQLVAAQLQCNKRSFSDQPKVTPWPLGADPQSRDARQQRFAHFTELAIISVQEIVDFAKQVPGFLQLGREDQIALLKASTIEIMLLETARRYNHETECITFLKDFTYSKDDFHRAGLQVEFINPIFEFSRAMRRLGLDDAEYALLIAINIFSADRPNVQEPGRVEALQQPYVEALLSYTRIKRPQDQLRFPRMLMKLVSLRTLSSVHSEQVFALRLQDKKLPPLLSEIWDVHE
hcDAF12 conf = H. contortus DAF-12 receptor agonists, confirmation, cell-based, luminescence, HEK293, lit1-tk-luc, triplicate | shares compounds with hcDAF12 agonist | HEK293 hcDAF-12 lit1-tk-luc reporter; % of Δ7-dafachronic acid response | activation, % at 6.8 µM | 3,400 compounds, 61% hits | AID 743032, 2013;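 active means mean activation across triplicate tests above the threshold derived from the earlier primary screen, cut at about 5.5% in these data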
Numbers stand for hits; . = inactive; / = no result shown. Rows were chosen to be rich in hits. Some 4.1% of all compounds tested hit in one or more screens of this group.

SMILES	hgDAF-12 ag	hcDAF12 agonist	DAX1 inh-1	DAX1 inh-2	ssDAF-12 act	LXRb hcDAF ctr	hcDAF12 conf
CC(=O)n1cc(CO)c2ccccc21	.	7.2	.	.	.	.	.
O=C(CC(Nc1cccc(Cl)c1Cl)C(=O)OCC(=O)c1cccs1)c1ccccc1 (stereo not drawn)	.	7.4	.	.	.	.	.
CCOC(=O)CSc1nnc(Cn2c(=O)sc3ccccc32)n1-c1ccccc1C	.	.	.	.	.	/	/
Cc1csc(NC(=O)CSc2sc3c(O)cc(=O)[nH]c3c2C#N)n1	.	6.6	.	.	.	.	.
CC(C)N(CCO)C(=O)CCc1nnc(CCCc2ccccc2)o1	.	.	.	.	.	/	/
C/C(=N\Nc1nc2ccccc2[nH]1)c1ccc(C)o1	.	7.5	.	.	2.2	.	8.6
CN1CCc2c(sc(/N=C/c3c[nH]c4ccccc34)c2C#N)C1	.	8.7	.	/	.	.	9.0
CC(C)CCNC(=O)C1COC(O)(C(Cc2ccccc2)NC(=O)[C@@H](NC(=O)OCc2ccccc2)C(C)C)CN1 (stereo partly drawn)	.	.	/	/	.	/	/
COc1ccc2ccccc2c1C=NNC(=O)CN1CCN(Cc2ccccc2)CC1	.	.	.	/	.	/	/
Clc1ccc(-c2cn3nc4c(nc3n2)CCCC4)cc1	12.1	8.1	4.2	.	.	.	7.5
COC(=O)CC1C(=O)NCCN1C(=O)c1ccccc1 (stereo not drawn)	.	.	.	.	.	/	/
Cc1ccc(OCc2cc(C(=O)N3CCN(C)C[C@@H]3c3ccccc3)no2)cc1C	.	.	.	.	.	/	/
CN(Cc1ccc(F)cc1)C(=O)c1cccc2c1C(=O)N(Cc1cccnc1)C2	.	.	.	/	.	/	/
Cc1ccc(/C=C/C(=O)N2CCc3ccccc3C2)cc1	.	.	.	.	.	/	/
Cc1cc(=O)oc2ccc(OC(=O)CN3C(=O)c4cccc([N+](=O)[O-])c4C3=O)cc12	.	8.8	.	.	.	.	.
O=C(N/N=C/c1ccc2c(c1)OCO2)c1cccnc1	.	.	.	.	.	/	/
CCC(c1nc2ccccc2[nH]1)n1c(=O)c(-c2ccco2)nc2ccccc21 (stereo not drawn)	.	.	.	/	.	/	/
CSc1cccc(NC(=S)NN/C(=N/S(=O)(=O)c2ccccc2)N2CCCC2)c1	.	.	.	/	.	/	/
NC(=O)c1ccccc1NCC(=O)c1ccc(Cl)cc1	.	.	.	.	.	/	/
O=C(NC(=S)Nc1cc([N+](=O)[O-])ccc1Cl)c1ccccc1	.	6.6	.	.	.	.	6.0
O=[N+]([O-])c1ccccc1-c1ccc(C(=S)N2CCCC2)o1	.	9.4	.	.	1.8	.	9.7
COc1cccc(C(=O)Nc2ccc(NC(=O)C3C4C=CC(C4)C3C(=O)O)cc2)c1 (stereo not drawn)	10.5	12.3	.	.	1.0	.	.
CC(=O)NNc1ncnc2ccccc12	.	10.0	.	8.7	.	.	.
CC(NC(=O)c1cc2ccc(C(F)(F)F)cc2nc1N)c1cccc2ccccc12 (stereo not drawn)	.	.	.	/	.	/	/
CCCc1nc2oc3ccccc3c(=O)c2c(=O)n1-c1ccc(C)cc1	.	10.9	.	/	1.9	.	12.1
SMILES	hgDAF-12 ag	hcDAF12 agonist	DAX1 inh-1	DAX1 inh-2	ssDAF-12 act	LXRb hcDAF ctr	hcDAF12 conf
CCOC(=O)N1CCN(C(=O)C[C@H]2C[C@@]3(C(=O)OC)C(=C[C@H](COCc4ccccc4)O[C@@H]3C)N(Cc3ccc4c(c3)OCO4)C2=O)CC1	.	.	.	/	.	/	/
COc1cc(CNc2ccc(N3CCCC3)cc2)ccc1OCc1ccccc1	.	7.7	.	.	.	.	5.9
C[C@H](O)[C@@H]1CN2CCc3ccc(-c4ccc5c(c4)OCO5)cc3[C@@H]2C[C@@H]1N(C)C(=O)c1cccc(Cl)c1	.	.	.	/	.	/	/
Cc1noc(C)c1-c1nc(CS(=O)(=O)c2ccc(Cl)cc2)no1	.	.	.	.	.	/	/
Cc1ccc(C2c3[nH]c4ccccc4c3C[C@H]3C(=O)N(c4ccccc4C(=O)N4CCC[C@@H]4C(=O)O)C(=O)N23)cc1 (stereo partly drawn)	.	10	.	.	.	.	.
CCOC(=O)N1CCC(NC(=O)c2cc3c(-c4ccc(Cl)cc4)nn(C)c3s2)CC1	.	7.8	.	.	.	.	.
Cc1ccccc1S(=O)(=O)N1CCCc2nc(-c3ccccc3)ccc21	.	.	.	/	.	/	/
CCN(CC)CCN1C(=O)c2cccc3cc(N)cc(c23)C1=O	.	7.6	.	.	.	.	.
CC(=O)NCCC(=O)Nc1nc2c(ccc3ccccc32)s1	.	.	.	.	.	/	/
COc1cc2c(c(Br)c1N)-c1cc(Br)c(N)cc1C2=O	.	6.9	.	.	.	.	8.8
Cc1ccoc1C(=O)Nc1ccc2ccccc2c1	12	17	.	.	.	.	14
O=C(COc1ccccc1Cl)Nc1ccc(Cl)cn1	15	9.0	.	.	1.4	.	11
O=C(Cn1nnc(-c2ccncc2)n1)Nc1ccc(Cl)cc1	.	.	.	/	.	/	/
Cc1cn(CCC(=O)Nc2ccc(N3CCOCC3)cc2)c2ccccc12	.	.	.	.	.	/	/
Cc1cccc(C(=O)NNC(=O)/C=C/C(=O)O)c1	.	8.6	.	.	.	.	.
c1ccc(-c2nc3ccccc3nc2-c2ccc(CN3CCC4(CC3)CNc3ccccc34)cc2)cc1	.	.	.	/	.	/	/
Cc1nc(-c2noc(-c3ccccc3Cl)n2)c(C(F)(F)F)o1	.	.	.	.	.	/	/
Clc1ccc(N2CCN(c3cnc4ccccc4n3)CC2)cc1	.	.	.	.	.	/	/
C/C(=C\C(=O)c1cccnc1)Nc1ccc(O)cc1	.	.	.	.	.	/	/
Nc1nc2ncccn2c1-c1ccc(C(F)(F)F)cc1	.	6.9	.	/	.	.	.
COC(=O)c1cccc(C(=O)Nc2ccc(C)cc2)n1	.	7.1	.	.	1.0	.	7.5
Cc1sc2ncnc(SCC(=O)NNC(=O)c3ccco3)c2c1C	.	.	.	.	.	/	/
